According to PubChem BioAssay AID1347426 (Functional Genomics Laboratory (NCATS/FGL), 2020):
Hit rate of the full screen: of about 31,000 sequences, about 1,400 (4.5%) were called active.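 The calls were made as follows: active = median seed-adjusted z-score above 1 or below -1; inactive = the rest.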 The full list was thinned out, with actives kept by preference.

Experiment: Novel Modifiers of Survival Motor Neuron (SMN) Protein: Gene Identification via Genome-wide siRNA Screen
Settings: HEK293T SMN2-luciferase reporter, siRNA knockdown, 72 h; actives lie on both sides
How it was run: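 Each of three siRNAs per gene is reverse-transfected (1 pmol) into reporter HEK293T cells whose luciferase output tracks SMN protein level. After 72 h culture, ONE-Glo luminescence is control-normalized, log10-transformed and MAD-standardized; Common Seed Analysis deprioritizes seed-driven hits.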

| Sequence | median seed-adjusted z-score |
| --- | --- |
| GUUCCAUCCUGAUUCAAAUTT against PIGM | 1.36 (active) |
| CUAUUAACAUGGUGACAGATT against EIF4A1 | -1.05 (active) |
| GGAUCGUAGUGAAACCGAUTT against DDX17 | 0.231 (inactive) |
| CGACAUUGCCCUGCUCAAATT against ELA2B | -0.154 (inactive) |
| GAAAUAUACUUCAGAUUCATT against SP2 | -0.617 (inactive) |
| GAAUCACUCUUUGACAACATT against SLC2A13 | -0.0451 (inactive) |
| GGUGAAUCAUUUGAACUGATT against RCL1 | 0.0807 (inactive) |
| GCCGUGCUGAAGGCUCUAATT against KCNE3 | -1.33 (active) |
| CGACGGCACCUGCAAUUUUTT against IMPA2 | 0.0513 (inactive) |
| GUGCCUAAGUCUUUAGUUUTT against IFI35 | 0.105 (inactive) |
| CAAGGACACUUCAUCGUGATT against AVPR2 | -0.262 (inactive) |
| GGACUUUGAGGAAACGGAATT against BRD8 | -0.133 (inactive) |
| GCAUCAGCUUCGAUGAGUATT against S100A16 | 0.24 (inactive) |
| GAUGAUCAGCUAUGAAAAATT against ZNF780A | 0.298 (inactive) |
| ACCUUGGUGUUGGACCUCATT against RNF26 | 0.359 (inactive) |
| CUCCUGUACUCUUCAGAGATT against PTOV1 | 0.115 (inactive) |
| GGACUUUUACACCACCUUUTT against NRXN2 | -0.485 (inactive) |
| GGACCGGCCUUUUCGAAAATT against SNRNP35 | 0.172 (inactive) |
| GAAUGAUUUUCCAAAUGGATT against SLC25A21 | -0.219 (inactive) |
| GACCCGUUUAUACAACAAATT against MX2 | -0.0346 (inactive) |
| GAAUGCAAGAUUUUCGAUUTT against USH2A | 0.0673 (inactive) |
| AGUGGAUUGUAGACAUGGATT against UBE2W | -0.655 (inactive) |
| GGGCGAUUCCUGUCUAAGATT against PUM1 | 0.109 (inactive) |

| Sequence | median seed-adjusted z-score |
| --- | --- |
| CCAUGAUCCUGAUAGGCAATT against PLAT | 0.246 (inactive) |
| GUCUAAAUCUCGUUCCAAATT against SRrp35 | -0.0574 (inactive) |
| GACUGCUGCUUAUCAACAATT against SPR | 0.0329 (inactive) |
| GGACAUCCUGUCAUAGAAATT against UTP3 | -1.08 (active) |
| GGAUUAAAGAGAAGAUCUATT against ERH | -1.25 (active) |
| CCCAAGACGUUCACCGUGATT against NF2 | -0.543 (inactive) |
| GCAUUUCACCAUUCAAACATT against PCSK9 | 0.146 (inactive) |
| UCUUAUUUAUUCUACAUCCTT against TNFRSF6B | 0.0458 (inactive) |
| GAGUCUUUAUUGGUAAAGATT against GLRX | -0.0561 (inactive) |
| GCUUUACAGAAAGCCGUGATT against STRADB | 0.21 (inactive) |
| AGGUCAUUGCUGAGAAGUATT against FMNL1 | -0.3 (inactive) |
| GGUGGAUGCUCAAUCCAGATT against FOXO1 | 0.0591 (inactive) |
| CAGGGUCUAUGGUACCGUUTT against UBE3C | 0.0341 (inactive) |
| CAGCUUACAAUACAUCAAATT against ZNF7 | 0 (inactive) |
| CGACUGGAUGUAUAAGCAUTT against TGIF2LX | -0.568 (inactive) |
| GACUAGCUGCUGAUAAGAATT against CKAP5 | -1.87 (active) |
| UCUUCUCCCUGAUAAAGUATT against SLC6A13 | 0.267 (inactive) |
| CUUCUGAACUCGGUCCUCATT against SLC5A5 | 1.01 (active) |
| GAGAGAUCAUUGCAAAGCATT against HNRNPM | 0.499 (inactive) |
| GGCCUAUUUCCAAACCGAUTT against RICS | 0.665 (inactive) |
| GGAUACUUCAGGACUAGAATT against PNN | 1.29 (active) |
| GGACUUCAGGGUUUAACAATT against FOLR1 | -1.31 (active) |
| GACUGAAUGAUAUGAAAGATT against RHOQ | -0.328 (inactive) |

| Sequence | median seed-adjusted z-score |
| --- | --- |
| UGAUGGAAGUUGUCACUUATT against BLK | -0.274 (inactive) |
| GGACUAUGCAAAGAAUCUATT against RPS6KB1 | 1.4 (active) |
| UCCAGACUCUGGUCACCAATT against CREB3L1 | 0.708 (inactive) |
| GCACGUCACUGUGGUUGUATT against THNSL2 | 0 (inactive) |
| GAGCAGUUCGAACACCUUATT against RBM4B | -0.251 (inactive) |
| GUUAGGUAGUAGAAACAAATT against TCFL5 | 1.52 (active) |
| GUCUAUCUCUUGUCUAAAATT against HYAL4 | -0.236 (inactive) |
| GCUGCGAGCUCGAAACUUUTT against SEC14L4 | -0.714 (inactive) |
| GGAGGCUUCUUUAUGAAUUTT against FXYD4 | -0.0447 (inactive) |
| GGACUUAAGCGACAACGCATT against RANGAP1 | -0.0379 (inactive) |
| AGGGCUUGUUUGACAACUUTT against CHTF18 | 0.371 (inactive) |
| GGGACAUUUCCAAAUGGAATT against ARL6IP5 | -0.202 (inactive) |
| GAAACAAAGUCUUAAUAUUTT against ATP1A4 | 0.116 (inactive) |
| GGACGGUCGUGAUGGAUAATT against SAFB2 | 0.0394 (inactive) |
| GGAUUACAGCAGGUGCAGATT against MED8 | -1.61 (active) |
| GAUACUAGCUAUUUUGACATT against MAST2 | 0.27 (inactive) |
| GGUCAAAUCAGCAAAGGUUTT against RNF25 | -0.0826 (inactive) |
| CGUUAUGCCUGGUCUCCUATT against SPPL3 | 0.652 (inactive) |
| GCAUGUUGGUUCACUAUGATT against TPST1 | -0.00547 (inactive) |
| CCAUAACCUUAUUGACGCATT against LRFN4 | -0.076 (inactive) |
| CAGAAGUCGUAGUCAUGAATT against RBM39 | -1.82 (active) |
| CAUGUUCACUGCUACCGAUTT against LPP | -0.103 (inactive) |
| CCAAGGAGCUUACUAUGGATT against SETDB2 | 0.417 (inactive) |
